Screening results: PubChem BioAssay, National Center for Advancing Translational Sciences (NCATS)
Most compounds without a hit are left out; they make up all but 4.6% or so of the library.
HTT-AS act: HTT-AS promoter activation. HEK293 HTT-AS promoter firefly luciferase reporter, 24 h; response scale: percent change from vehicle, -100% = no light. Potency, µM (top dose mostly 57.5 µM), for inactives: at the top dose activity change, positive = activation, usual class: activators. 48,000 compounds, 0.24% hits. AID 1508624; note: potency is the fitted concentration of half-maximal effect; nearly all actives have a fitted effect of over 55% in size
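HEK293 cells carrying firefly luciferase reporters were seeded at 2,500 per well in Opti-MEM and cultured for 24 h. They were then treated with compounds at up to 57.5 uM final for 24 h at 37 degrees C before Dual-Glo luminescence readout.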
GPR32 ag: activates human resolvin D1 receptor GPR32; O75388; CHO-K1 GPR32 beta-arrestin PathHunter luminescence, 90 min; zero percent set by DMSO-only wells; activation, % at 76.9 µM; 48,000 compounds, 2.5% hits; AID 1346428;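 active = activation of at least 60% and not above a set upper limit, about 1 call in 100 departs from these limits; inconclusive = activation of 40% to 60%, or above that upper limit; inactive = activation under 40%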; note: 0% is about no effect
Target sequence (O75388 whole entry, looked up): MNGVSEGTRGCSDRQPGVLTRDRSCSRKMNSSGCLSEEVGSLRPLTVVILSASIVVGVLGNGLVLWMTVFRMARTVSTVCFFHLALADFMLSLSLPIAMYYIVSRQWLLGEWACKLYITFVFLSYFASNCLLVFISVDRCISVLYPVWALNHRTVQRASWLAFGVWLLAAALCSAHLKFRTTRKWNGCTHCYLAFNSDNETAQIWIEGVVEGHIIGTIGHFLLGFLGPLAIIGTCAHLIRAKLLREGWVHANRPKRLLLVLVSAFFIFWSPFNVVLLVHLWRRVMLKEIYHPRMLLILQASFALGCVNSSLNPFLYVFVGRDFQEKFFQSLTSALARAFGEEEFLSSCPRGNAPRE
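Using DMSO wells as EC0, agonist-induced signal was taken as chemiluminescence from beta-Gal reconstituted upon beta-arrestin recruitment to GPR32 in CHO-K1 cells after 90 min compound treatment.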
HTT prom inh: inhibitors of huntingtin promoter activity; HEK293 HTT promoter firefly luciferase reporter, 24 h; Potency, µM (doses to about 57.5 µM), without a hit: at the top dose activity change, negative = inhibition, most hits filed as inhibitors; 48,000 compounds, 0.93% hits; AID 1508623; note: potency is the fitted concentration of half-maximal effect; nearly all actives have a fitted effect of over 50% in size
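Firefly luciferase readout (Dual-Glo, 10 min RT) after 24 h, 37 °C compound exposure (final up to 57.5 uM) of HEK293 reporter cells cultured 24 h beforehand; PTC124 at 50 uM final as control inhibitor; activity scaled vehicle 0%, zero RLU -100%.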
NTMT1 inhibitor: blocks human N-terminal methyltransferase 1 activity; Q9BV86; Potency, µM (doses to about 114 µM), inactives show at the highest dose activity change, negative = inhibition, usual class: inhibitors; 59,000 compounds, 2.5% hits; NTMT1 MTase-Glo SAH luminescence, purified enzyme; AID 1645870;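 note: potency is the fitted concentration of half-maximal effect; plate controls were DMSO vehicle for no effect and no enzyme for full effect; nearly all actives have a fitted effect of over 65% in size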
Target sequence (Q9BV86 whole entry, looked up): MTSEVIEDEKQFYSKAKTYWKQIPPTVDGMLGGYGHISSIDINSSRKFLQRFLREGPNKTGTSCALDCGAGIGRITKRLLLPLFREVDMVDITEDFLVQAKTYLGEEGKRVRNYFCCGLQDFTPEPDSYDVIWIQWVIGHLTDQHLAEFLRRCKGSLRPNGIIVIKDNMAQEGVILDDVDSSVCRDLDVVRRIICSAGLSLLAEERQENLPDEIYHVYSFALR
The depositor's hits bear a star; [ ] = remark or other dose. Unless noted, calls come from the whole dose curve; as a rule, active = well fitted curve in the direction sought with a large enough effect; inconclusive = small, poorly fitted or top-dose-only effect, or another doubt; inactive = no such curve, though single readings can be large; an effect the other way counts as inactive or inconclusive.

For Cc1ccc(NC(=O)CN2C(=O)N/C(=C\c3cccn3-c3ccc(C(=O)NS(C)(=O)=O)cc3)C2=O)cc1 the results were NTMT1 inhibitor 79µM*.
COc1ccc(-c2nn(-c3ccc(F)cc3)c3c2cnc2cc4c(cc23)OCO4)cc1 was read as HTT-AS act -3%, GPR32 ag 0, HTT prom inh 0% and NTMT1 inhibitor 3%.
`COc1ccc([C@@H](O)[C@@H](C)Oc2ccc([C@H]3O[C@H](c4ccc(O[C@H](C)[C@H](O)c5ccc(OC)c(OC)c5)c(OC)c4)[C@H](C)[C@H]3C)cc2OC)cc1OC` gave NTMT1 inhibitor 10%.
Screening Cc1nn(-c2ccccc2)c2c1N(CCCC(=O)NCc1ccc(OC(C)C)cc1)C(=O)CS2 returned HTT-AS act -43%, GPR32 ag -14, HTT prom inh 14µM* and NTMT1 inhibitor -5%.
COc1cc(NC(=O)CN(C)S(=O)(=O)c2ccc3[nH]c4c(c3c2)CCCC4)cc(OC)c1OC was read as HTT-AS act -24%, GPR32 ag 105*, HTT prom inh 0% and NTMT1 inhibitor -10%.
Screening CCc1ccc(Sc2cc(C(=O)NCCCN3CCCC(C)C3)c3ccccc3n2)cc1 (stereo not given) returned HTT-AS act -21%, GPR32 ag 88*, HTT prom inh -15% and NTMT1 inhibitor -14%.
Screening NC(=O)C1CCN(c2ncc(-c3ccc(Br)cc3)s2)CC1 returned NTMT1 inhibitor -4%.
For O=C(Nc1ccc(Br)cc1)C1CCCN(S(=O)(=O)c2ccc(Br)s2)C1 (stereo not given) the results were HTT-AS act -26%, GPR32 ag 82*, HTT prom inh -15% and NTMT1 inhibitor -7%.
COc1cc(C(=O)OC[C@@]2(O)CO[C@@H](O[C@H]3[C@H](Oc4ccc(C(=O)O)cc4OC)O[C@H](CO)[C@@H](O)[C@@H]3O)[C@@H]2O)ccc1O was read as NTMT1 inhibitor 2%[12.6 µM].
`O=C(Nc1ccccc1)Nc1ccc(-c2ccc(C(=O)C3CCCC3C(=O)O)cc2)cc1` (stereo not given) gave NTMT1 inhibitor 4%[57.5 µM].
`CCOC(=O)CSc1nc2ccc(NC(=O)c3ccccc3F)cc2s1` gave HTT-AS act -20%, GPR32 ag 107*, HTT prom inh -7% and NTMT1 inhibitor -5%.
Screening CCc1ccccc1NC(=O)Cn1nc(-c2cc(C)ccc2C)c2c(c1=O)CCCC2 returned HTT-AS act -15%, GPR32 ag -6, HTT prom inh -16% and NTMT1 inhibitor 89µM*.
Screening CC1CCN(c2nc3ccc(C(=O)NCc4ccc(Cl)cc4)cc3s2)CC1 returned HTT-AS act -79%, GPR32 ag -19, HTT prom inh 0.25µM* and NTMT1 inhibitor -19%.
Screening COc1cc2nc(N3CCN(C)CC3)nc(NCCN(C)C)c2cc1OC returned NTMT1 inhibitor 4%.
Screening COc1ccc2c(c1)[C@]1(C[C@H]1c1ccc3c(/C=C/c4ccc(CN5C[C@@H](C)O[C@@H](C)C5)cc4)n[nH]c3c1)C(=O)N2 returned NTMT1 inhibitor 2%.
`Cc1ccc(OCCCC(=O)Nc2sc3c(c2C(N)=O)CCC(C)C3)cc1` (stereo not given) gave GPR32 ag 12.
`Cc1ccccc1-c1noc(-c2ccc(N3CCOCC3)c([N+](=O)[O-])c2)n1` gave HTT-AS act inconclusive, GPR32 ag -9, HTT prom inh 15% and NTMT1 inhibitor -3%.
For O=C(Nc1cccc2c(=O)cc(-c3nn[nH]n3)oc12)c1ccc(OCCCCc2ccccc2)cc1 the results were HTT-AS act -31%, GPR32 ag 94*, HTT prom inh inconclusive and NTMT1 inhibitor 18µM*.
`COc1ccc(N2CCN(c3nc4ccccc4n4c(C)nnc34)CC2)cc1` gave HTT-AS act -8%, GPR32 ag -18, HTT prom inh -5% and NTMT1 inhibitor 79µM*.
Screening Cc1ccccc1-c1noc(-c2ccc(N3CCN(c4ccccc4)CC3)c([N+](=O)[O-])c2)n1 returned HTT-AS act -7%, GPR32 ag 4, HTT prom inh -3% and NTMT1 inhibitor -1%.
Screening CCOC(=O)N1CCc2c(sc(NCc3sccc3C)c2C(=O)Nc2ccc(OC)cc2OC)C1 returned HTT-AS act -86%, GPR32 ag 117*, HTT prom inh inconclusive and NTMT1 inhibitor 6%.
Screening O=C1CC2(CCCC2)CC(=O)N1 returned HTT-AS act 0%, GPR32 ag 65*, HTT prom inh 12% and NTMT1 inhibitor 16%[57.5 µM].
CC(C)(O)c1coc(S(=O)(=O)NC(=O)Nc2c3c(cc4c2CCC4)CCC3)c1 was read as NTMT1 inhibitor 17%.
COc1ccc(NC(=O)c2c(C)oc3ccc(O)c(CN4CCC(C)CC4)c23)cc1 was read as GPR32 ag 40.
`Cc1ccc(S(=O)(=O)NCCc2csc3nc(-c4ccccc4C)nn23)cc1` gave HTT-AS act -23%, GPR32 ag 80*, HTT prom inh -20% and NTMT1 inhibitor -5%.
`Cc1ccc(S(=O)(=O)Nc2cc(C(=O)Nc3nc(-c4ccccc4)cs3)ccn2)cc1` gave NTMT1 inhibitor -3%[57.5 µM].
Screening Cc1cc(OCCn2c(C3CC(=O)N(Cc4ccc(F)cc4)C3)nc3ccccc32)ccc1Cl (stereo not given) returned HTT-AS act -57%, GPR32 ag -11, HTT prom inh inconclusive and NTMT1 inhibitor 16%.
Screening CCOC(=O)c1c(C)n(-c2ccccc2)c2ccc(OC(=O)c3ccccc3)cc12 returned HTT-AS act -71%, GPR32 ag -33, HTT prom inh 20µM* and NTMT1 inhibitor 0%.
`Cc1ccc(NC(=O)C2CCCN2S(=O)(=O)c2ccc3c(c2)n(C)c(=O)c(=O)n3C)cc1` (stereo not given) gave HTT-AS act -6%, GPR32 ag -9, HTT prom inh -14% and NTMT1 inhibitor -5%.
COc1ccc(CC(=O)NCCc2sc(-c3ccc(Cl)cc3)nc2C)cc1OC was read as HTT-AS act -41%, GPR32 ag 92*, HTT prom inh -51% and NTMT1 inhibitor -7%.
Screening CC(C)c1ccc(NC(=O)N2CCN(c3ccc(Cl)c(Cl)c3)CC2)cc1 returned HTT-AS act -42%, GPR32 ag -14, HTT prom inh 32µM* and NTMT1 inhibitor 6%.
For Cc1ccc(Cl)cc1-n1ncc2c(NCCCc3ccccc3)ncnc21 the results were HTT-AS act -30%, GPR32 ag 78*, HTT prom inh inconclusive and NTMT1 inhibitor -2%.
Screening Cc1ccc(CNc2oc(-c3ccc(COc4ccc(Cl)cc4)o3)nc2C#N)cc1 returned HTT-AS act -51%, GPR32 ag -17, HTT prom inh inconclusive and NTMT1 inhibitor 14%.
CCc1ccccc1C(=O)N1CCc2cc(-c3nc(NC(=O)Cc4ccc5c(c4)OCO5)sc3C)ccc21 was read as NTMT1 inhibitor 26%.
